Most compounds without a hit are left out; they make up all but 21% or so of the library.
Pf growth 96h = inhibits malaria parasite growth, 96 h; P. falciparum luciferase reporter growth, 96 h; Potency, µM (highest dose often 28.7 µM), inactives show at the highest dose activity change, negative = inhibition, actives largely listed as inhibitors; hit rate 6.9% among 320,000; AID 504834; further: potency means the concentration at half of the fitted maximal effect; on the % scale 0 is the no-effect control and ±100 the full control effect
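Erythrocytes infected with luciferase-expressing P. falciparum were dispensed at 2% hematocrit and 0.05% parasitemia (final), then incubated with compounds 96 hours at 37 C in 5% CO2. Luminescence after detection reagent addition reported growth.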
Cycloheximide cs = counter-screen for Shiga toxin inhibitors: cycloheximide protein synthesis inhibition; cell reporter, cycloheximide protein synthesis inhibition counterscreen; max response, %; hit rate 12% among 300,000; AID 2314; in the data active means max response mostly above about 13%, no sharp cut-off; inactive means mostly below about 14%; further: read at 38.3 µM for the half of the compounds with a filed dose; 0% is about no effect
Pf growth 48h = inhibits P. falciparum growth in the first generation, 48 h | P. falciparum luciferase growth in erythrocytes, 48 h | Potency, µM (top dose mostly 28.7 µM), for the others: top-dose activity change, negative = inhibition, actives largely listed as inhibitors | hit rate 5.9% among 310,000 | AID 504832; further: potency means the concentration at half of the fitted maximal effect; on the % scale 0 is the no-effect control and ±100 the full control effect
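A one-generation exposure of luciferase-tagged malaria parasites in RPMI 1640/Albumax erythrocyte culture, 37 C and 5% CO2. Inhibition is inferred from decreased luminescence after adding detection reagent.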
AMA1-RON2 inh = AMA1-RON2 (P. falciparum) interaction inhibition; Potency, µM (doses to about 58.2 µM), inactives show at the highest dose activity change, negative = inhibition, actives largely listed as inhibitors; AID 720542; hit rate 0.2% among 360,000; AlphaScreen AMA1-biotinylated RON2 peptide binding;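 further: potency means the concentration at half of the fitted maximal effect; 0% = vehicle wells and -100% = peptide control; nearly all actives have a fitted effect of over 45% in size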
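AMA1 (3D7) with his tag at 25 nM final met compounds first, then biotinylated RON2 peptide at 25 nM; detection used donor plus acceptor beads, 10 µg/mL apiece, read by AlphaScreen after 30 min at room temperature.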
HCV inh = inhibitors of hepatitis C virus infection; Huh7.5.1 HCVcc-Cre infection, luciferase reporter, 44 h; Potency, µM (series often up to 41.8 µM), without a hit: at the highest dose activity change, negative = inhibition, hits mostly inhibitors; hit rate 3.4% among 340,000; further: potency means the concentration at half of the fitted maximal effect; on the % scale 0 is the no-effect control and ±100 the full control effect
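Whole-lifecycle infectious HCVcc-Cre system; cells 1,000/well, compound then virus (~0.5 moi) added 4 h after plating, 44 h culture. Luciferase read 15 sec following 15 min substrate incubation, room temp.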
Shiga inhibitor = Shiga toxin inhibition. AID 2315. hit rate 9.2% among 290,000. Vero cells, Shiga toxin protein synthesis inhibition reporter. inhibition, % at 38.7 µM; in the data active means inhibition mostly above about 28%, no sharp cut-off; inactive means mostly below about 43%; further: 0% is about no effect
* = called active by the depositor; [ ] = dose if it differs, or a comment. Unless noted, the call rests on the fitted dose curve; in most records, active means well fitted curve in the direction sought with a large enough effect; inconclusive means small, poorly fitted or top-dose-only effect, or another doubt; inactive means no such curve, though single readings can be large; an effect the other way counts as inactive or inconclusive.

How did COc1ccc(/C=N/NC(=O)C(=O)N2CCCCCC2)cc1O do in these assays?
Pf growth 96h: -100%; Cycloheximide cs: 17; Pf growth 48h: 0%; AMA1-RON2 inh: 1%; HCV inh: 0%; Shiga inhibitor: 30

How did CC1CCCN(C(=O)CCc2ccccc2)C1 (centres undefined) do in these assays?
Pf growth 96h: 41%; Cycloheximide cs: 9.3*; Pf growth 48h: 38%; AMA1-RON2 inh: 6%; HCV inh: -22%; Shiga inhibitor: active

What do the screens show for `COc1ccc(COc2cc(-c3cccc(OC)c3)nc3ccc(NC(=O)c4ccc(Cl)cc4)cc23)cc1`?
Pf growth 96h: 3.7µM*; Cycloheximide cs: 2; Pf growth 48h: 2.1µM*; AMA1-RON2 inh: 3%; HCV inh: 6%[8.37 µM]; Shiga inhibitor: 30

Results for COc1cccc(C(=O)NCCS(=O)(=O)NCCCc2ccccc2)c1 ?
Pf growth 96h: 42%; Pf growth 48h: 18%; AMA1-RON2 inh: 3%; HCV inh: 25%

How did Oc1ccccc1CN1CCCC(N2CCc3ccccc3C2)C1 (centres undefined) do in these assays?
Pf growth 96h: 5.2µM*; Cycloheximide cs: -3; Pf growth 48h: 9.3µM*; AMA1-RON2 inh: 51%; HCV inh: -21%

How did O=C(O)Cc1c[nH]c2ccccc12 do in these assays?
AMA1-RON2 inh: 8%; HCV inh: 27%

How did OCC1O[C@H](O[C@H]2C(O)C(O)C(O)O[C@@H]2CO)C(O)C(O)C1O (some centres undefined) do in these assays?
Pf growth 96h: inconclusive; Pf growth 48h: 4%

What do the screens show for `O=C(O)CNC(=O)/C(=C\c1cccc([N+](=O)[O-])c1)NC(=O)c1ccco1`?
Pf growth 96h: -7%; Cycloheximide cs: -6; Pf growth 48h: 11%; AMA1-RON2 inh: 0%; HCV inh: 3%; Shiga inhibitor: -5

What do the screens show for `O=C(CN1C(=O)c2ccccc2S1(=O)=O)NCCSCc1c(F)cccc1Cl`?
Pf growth 96h: 29%; Cycloheximide cs: -1; Pf growth 48h: 11%; AMA1-RON2 inh: -7%; HCV inh: 15%; Shiga inhibitor: -18

Results for Oc1ccc(C=NNC(=S)Nc2cccnc2)nc1 ?
AMA1-RON2 inh: -2%; HCV inh: inconclusive

How did Cn1cc(CN2CCC(n3nccc3NC(=O)c3ccccc3Cl)CC2)c2ccccc21 do in these assays?
Pf growth 96h: inconclusive; Cycloheximide cs: 13; Pf growth 48h: 3.3µM*; AMA1-RON2 inh: -15%; HCV inh: -22%; Shiga inhibitor: 10

How did COc1ccc(CCNC(=O)CC2Nc3ccccc3NC2=O)cc1OC (centres undefined) do in these assays?
Pf growth 96h: 1.5µM*; Cycloheximide cs: 2; Pf growth 48h: inconclusive; AMA1-RON2 inh: 64%; HCV inh: 14%; Shiga inhibitor: -16

How did COC(OC)c1ccnc(-c2ccc(OC(=O)c3ccccc3)cc2)n1 do in these assays?
Pf growth 96h: 31%; Cycloheximide cs: 27; Pf growth 48h: 31%; AMA1-RON2 inh: 4%; HCV inh: -2%; Shiga inhibitor: 43

What do the screens show for `COc1ccc(Br)cc1S(=O)(=O)N1CCCc2ccccc21`?
Pf growth 96h: -22%; Cycloheximide cs: 20*; Pf growth 48h: inconclusive; AMA1-RON2 inh: 3%; HCV inh: -21%; Shiga inhibitor: 36*

What do the screens show for `CCn1cc(C(=O)O)c(=O)c2cc(F)c(N3CCN(C(=S)NC(=O)c4ccccc4Br)CC3)cc21`?
Pf growth 96h: 5.2µM*; Cycloheximide cs: 3; Pf growth 48h: inconclusive; AMA1-RON2 inh: 97%; HCV inh: 19%; Shiga inhibitor: 3

How did Cc1sc2ncn(CC(=O)N3CCOCC3)c(=O)c2c1-c1ccccc1 do in these assays?
Pf growth 96h: 13%; Cycloheximide cs: 1; Pf growth 48h: 17%; AMA1-RON2 inh: -12%; HCV inh: 1%; Shiga inhibitor: 28

What do the screens show for `COc1ccccc1OCCNc1ccc(S(=O)(=O)N2CCCC2)cn1`?
Pf growth 96h: 0%; Pf growth 48h: -19%; AMA1-RON2 inh: 1%; HCV inh: inconclusive
